# Compound activity from PubChem.
# Most compounds without a hit are left out; they make up all but 14% or so of the library.
# USP17 block: inhibitors of human USP17 deubiquitinase; A8MUK1; purified USP17, Ub-rhodamine cleavage fluorescence, 3 h; inhibition, % at 50 µM; actives 6.5% (n = 47,000); AID 1645855
# USP8 inh: human USP8 deubiquitinase inhibition; P40818; purified USP8, Ub-rhodamine cleavage fluorescence, 30 min; inhibition, % at 20 µM; actives 4.2% (n = 47,000); AID 1645853
# USP28 inh: human USP28 deubiquitinase inhibition; Q96RU2; purified USP28, Ub-rhodamine cleavage fluorescence, 30 min; inhibition, % at 25 µM; actives 3% (n = 47,000); AID 1645857
# USP30 inh: human USP30 deubiquitinase inhibition; Q70CQ3; purified USP30, Ub-rhodamine cleavage fluorescence; inhibition, % at 25 µM; actives 5.3% (n = 47,000); AID 1645860
# The depositor's hits bear a star; / = not tested or not shown. Rule as the data show it: active = inhibition above about 30%; inactive = the rest.
SMILES,USP17 block,USP8 inh,USP28 inh,USP30 inh
O=C(Cn1c(=O)n(Cc2ccccc2)c(=O)c2ncccc21)NCc1ccccc1Cl,86*,50*,-1,-28
O=C1CC(c2ccccc2)n2nc(NC(=O)c3cccc(F)c3)nc2N1 (stereo not given),0,2,-13,-6
Cc1cccc(C)c1NC(=O)COC(=O)CCc1ccc(S(=O)(=O)N2CCCCC2)cc1,/,0,0,16
COc1nc(OC)nc(N2CCC(NC(=O)C(Cc3ccc(C)cc3)NC(C)=O)CC2)n1 (stereo not given),20,-2,7,34*
CC(C)=CCc1cccc2c(C3=C(O)C(=O)C(c4c[nH]c5c(CC=C(C)C)cccc45)=C(O)C3=O)c[nH]c12,72*,4,52*,43*
CC1CCN(C(=O)c2noc3ncnc(N4CCCC4)c23)CC1,-11,-32,-2,-3
COc1ccc(CCNC(=O)CCn2c(=O)c3ccccc3n(Cc3ccccc3C#N)c2=O)cc1OC,3,-18,2,15
Cc1cc(C)c2cc(CN(C(=O)Nc3ccc(Cl)cc3)C3CCCC3)c(=O)[nH]c2c1,8,24,-6,36*
COc1cnc(CSc2nccc(C)n2)cc1OCC(=O)Nc1ccccc1F,-9,-33,0,6
COc1ccccc1CNC(=O)Cn1c(=O)c2c(ncn2CC(C)C)n(Cc2ccccc2)c1=O,19,26,18,31*
O=C(CN1C(=O)c2ccccc2C1=O)Nc1nc(-c2ccc(Br)cc2)cs1,7,7,32*,47*
Cc1ccc(C(=O)c2cn(CC(=O)Nc3ccccc3)c3ccc(C)cc3c2=O)cc1,53*,62*,1,14
Cc1ccc(NC(=O)C2C3C=CC4(O3)C2C(=O)N(CCc2ccccc2)C4C(=O)NC2CCCCC2)cc1Cl (stereo not given),26,34*,7,7
COc1ccc(CNC(=O)COc2ccccc2-c2nnc(-c3ccccc3)o2)c(OC)c1,-1,5,-12,0
O=C(c1nc(-c2ccc(N3CCCCC3)nc2)no1)N1CCOCC1,24,20,12,30
CCc1cnc(N2CC[C@@H]3CN(CCOC)S(=O)(=O)[C@@H]3CC2)nc1,-32,-36,-30,-85
COc1ccc(OC)c(NC(=O)C2Oc3ccccc3NC2=O)c1 (stereo not given),-11,-1,51*,0
CCCNc1cc(-c2ccccc2)nc2nc(-c3cccnc3)nn12,54*,4,5,30
CCN(c1ccc(NC(=O)COC(=O)c2cccnc2Nc2cccc(C(F)(F)F)c2)cc1)C(C)C,5,9,13,24
O=S(=O)(NC1CCCc2ccccc21)c1ccc(F)cc1 (stereo not given),13,12,19,34*
CCc1ccc(OCCn2c(CCNC(=O)C3CCCCC3)nc3ccccc32)cc1,6,69*,17,27
Cc1ccc(-c2nc(CNC(=O)C(C)Oc3ccccc3F)cs2)cc1 (stereo not given),7,5,9,46*
Cc1ccccc1NC(=O)c1c(O)c2cnn(Cc3ccccc3)c2[nH]c1=O,35*,83*,5,-244
COc1ccc2nc3c(cc2c1)CN(CC1CC1)C(=O)CO3,5,1,14,40*
Cc1ccc(Nc2nc(C(=O)NCc3ccccc3)cc3occc23)cc1,32*,17,0,-64
SMILES,USP17 block,USP8 inh,USP28 inh,USP30 inh
C[C@H]1CC[C@@]2(OC1)OC1CC3C4CC[C@@H]5C[C@@H](O)CC[C@]5(C)C4CC[C@]3(C)C1[C@@H]2C (stereo not given in full),3,5,-7,10
CCOc1ccccc1NC(=O)CCC(=O)Nc1ccc2nc(N3CCN(C)CC3)cc(C)c2c1,-20,-2,-8,0
Cc1ccc(CN2C(=O)c3ccccc3NC2C2CCCCC2)cc1 (stereo not given),-8,-139,18,20
Cn1ccc2c(cc(C(=O)NCCC3=CCCCC3)n2C)c1=O,3,-4,55*,14
CC(CCc1ccccc1)NC(=O)Cn1c(=O)c2cccn2c2ccccc21 (stereo not given),82*,-5,15,19
Cc1cc(C)n2nc(CN(Cc3ccccc3)C(=O)c3ccc(Cl)cc3)nc2n1,0,-10,-11,-13
COC(=O)c1cc2c(-c3ccccc3)nn(C)c2s1,0,0,-1,7
COc1c(C)cnc2c1c(=O)n(CC(=O)NCc1ccc3c(c1)OCO3)c(=O)n2C,22,13,5,36*
CS(=O)(=O)c1ccccc1C(=O)NC1CCCc2ccccc21 (stereo not given),-1,-2,7,17
NC(=O)c1cccc(CN2CCC3(CC2)CC3c2nnc3n2CCCCC3)c1 (stereo not given),-19,-18,/,/
COc1c([C@H](CC(C)C)OC(C)=O)ccc2c1C(=O)OCc1cc(C)cc(O)c1O2,5,14,8,17
Cc1ccccc1CSc1nc(-c2ccco2)nc2c1c(=O)n(C)c(=O)n2C,0,1,-4,-14
